This is an account of results in PubChem BioAssay (NCI).

The panel holds about 83,000 compounds, 20% with a hit somewhere; the sample as a whole holds those more often.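 Single-concentration screen, 48 h exposure, 96-well plates. Endpoint: percent growth. Below 10 = active.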 Values without a mark were called inactive. The source made the active and inactive calls.

Some test systems named below: HT29 colon; SNB-75 CNS; SNB-19 CNS; U251 CNS; PC-3 prostate; SK-MEL-5 melanoma; UACC-62 melanoma; LOX IMVI melanoma; SK-MEL-28 melanoma; SK-MEL-2 melanoma; SN12C renal; UO-31 renal; TK-10 renal; ACHN renal; CAKI-1 renal; A498 renal; CCRF-CEM leukemia; MOLT-4 leukemia; SR leukemia.
Assay in all cases: NCI-60 one-dose screen, 48 h (100 = growth as untreated, 0 = no growth, -100 = all killed)
Conditions in all cases: 10 µM

On to `CC(C)(Cl)CCC1=C(Cl)C(=O)c2ccccc2C1=O`, for which the growth with HT29 colon is 115%; in the assay on SNB-75 CNS, 30.7%; with SNB-19 CNS, 89%; in the assay on U251 CNS, 49.9%; in the assay on PC-3 prostate, 32.8%; with SK-MEL-5 melanoma it was -34.8% (active). Also, the growth in the assay on UACC-62 melanoma is 2.45% (active); in the assay on LOX IMVI melanoma it was 20.6%; with SK-MEL-28 melanoma, 56.9%; in the assay with SK-MEL-2 melanoma, 79.1%; with SN12C renal it was 79.9%; in the assay on UO-31 renal it was 36.5%. Besides, the growth was 124% in the assay with TK-10 renal; 26.3% in the assay with ACHN renal; 96% in the assay with CAKI-1 renal; 27.4% with A498 renal; -33.9% (active) in the assay on CCRF-CEM leukemia; -16.2% (active) in the assay on MOLT-4 leukemia. The growth with SR leukemia is -25.3% (active).

With `COc1cc(Nc2ccnc(NCCCNc3ccnc4cc(Cl)ccc34)n2)cc(OC)c1`, the growth with HT29 colon was -31.9% (active); in the assay on SNB-75 CNS, -58.6% (active); in the assay with SNB-19 CNS, 2.03% (active); in the assay with U251 CNS, -64.4% (active); in the assay with PC-3 prostate, 26.1%; in the assay with SK-MEL-5 melanoma, -100% (active). Also, the growth in the assay with UACC-62 melanoma was -82.5% (active); in the assay on LOX IMVI melanoma, -82.5% (active); in the assay with SK-MEL-28 melanoma, -100% (active); in the assay with SK-MEL-2 melanoma, -81.6% (active); in the assay on SN12C renal it was 22.6%; in the assay on UO-31 renal, -74.8% (active). The growth in the assay with TK-10 renal was -63.4% (active); with ACHN renal it was -58.1% (active); in the assay on CAKI-1 renal, -3.88% (active); in the assay on A498 renal, 14.9%; in the assay on CCRF-CEM leukemia it was -5.06% (active); with MOLT-4 leukemia, -39.6% (active). The growth with SR leukemia was -21.6% (active).

As for `CN(C)C=Nc1cc(Cl)ccc1Cl`, the growth was 100% with HT29 colon; 89.8% with SNB-75 CNS; 95.3% with SNB-19 CNS; 115% with U251 CNS; 99.8% in the assay with PC-3 prostate; 101% with SK-MEL-5 melanoma. For the same compound, the growth in the assay with UACC-62 melanoma is 99.1%; in the assay on LOX IMVI melanoma, 102%; in the assay with SK-MEL-28 melanoma, 102%; in the assay on SK-MEL-2 melanoma, 97%; with SN12C renal, 97.7%; in the assay with UO-31 renal, 100%. The growth in the assay on TK-10 renal was 116%; in the assay on ACHN renal, 109%; in the assay on CAKI-1 renal, 96.5%; in the assay on A498 renal, 105%; in the assay on CCRF-CEM leukemia, 97.4%; in the assay with MOLT-4 leukemia it was 108%. Moreover, in the assay on SR leukemia, the growth was 108%.

On to `O=C1/C(=C\c2ccc(Cl)cc2)CN(C(=O)c2ccccc2)C/C1=C\c1ccc(Cl)cc1`, for which the growth is -84.9% (active) in the assay with HT29 colon; 51.4% in the assay with SNB-75 CNS; 68.2% in the assay on SNB-19 CNS; -74% (active) with U251 CNS; 25.8% with PC-3 prostate; 66.8% with SK-MEL-5 melanoma. The growth was 34.6% in the assay on UACC-62 melanoma; -51.8% (active) in the assay with LOX IMVI melanoma; 59.7% in the assay on SK-MEL-28 melanoma; 87.1% with SK-MEL-2 melanoma; 36.8% in the assay with SN12C renal; 2.38% (active) with UO-31 renal. In addition, the growth in the assay with TK-10 renal was 94.7%; in the assay with ACHN renal it was 47.4%; in the assay with CAKI-1 renal it was 32.4%; with A498 renal it was 84.2%; in the assay on CCRF-CEM leukemia, 11.2%; in the assay with MOLT-4 leukemia, 21.5%. Further, in the assay on SR leukemia, the growth is -20.1% (active).

For `O=c1cc(-c2ccccc2)[nH]n1-c1nc2ccccc2[nH]1`, the growth was 87.1% with HT29 colon; 64.4% with SNB-75 CNS; 53.1% with SNB-19 CNS; 31.7% with U251 CNS; 56.6% in the assay on PC-3 prostate; 34.1% in the assay on SK-MEL-5 melanoma. Besides, the growth in the assay on UACC-62 melanoma was 36.5%; in the assay on LOX IMVI melanoma, 27.8%; with SK-MEL-28 melanoma, 74.1%; with SK-MEL-2 melanoma, 68.5%; with SN12C renal, 49.5%; in the assay with UO-31 renal it was 38.4%. Further, the growth in the assay on TK-10 renal is 63.1%; in the assay with ACHN renal, 37.2%; with CAKI-1 renal, 45.9%; in the assay with A498 renal, 1.96% (active); in the assay with CCRF-CEM leukemia it was 11.9%; in the assay on MOLT-4 leukemia it was -18.6% (active). Besides, the growth in the assay with SR leukemia was 39.3%.

As to `Cc1c(Cl)cccc1NC(=O)c1sc2nc3c(cc2c1N)C(=O)CCC3`, the growth with HT29 colon is 3.09% (active); in the assay with SNB-75 CNS, 27%; in the assay with SNB-19 CNS, 45.4%; with U251 CNS, 7.51% (active); in the assay on PC-3 prostate it was 21.4%; with SK-MEL-5 melanoma, 9.76% (active). In addition, the growth was 34.5% with UACC-62 melanoma; 33.3% with LOX IMVI melanoma; 43.7% in the assay on SK-MEL-28 melanoma; 18% in the assay on SK-MEL-2 melanoma; 30.8% in the assay with SN12C renal; 33.3% in the assay on UO-31 renal. Also, the growth with TK-10 renal was 74.3%; with ACHN renal, 39.4%; with CAKI-1 renal, 23.9%; in the assay with A498 renal, -19% (active); in the assay with CCRF-CEM leukemia, 7.08% (active); with MOLT-4 leukemia, 6.7% (active). Besides, the growth in the assay with SR leukemia was 2.96% (active).

With `N#Cc1ncc(-c2cc(F)c(F)c(F)c2)c(NC2CCCCCC2)n1`, the growth is 97.6% in the assay with HT29 colon; 65.1% in the assay with SNB-75 CNS; 90.9% in the assay with SNB-19 CNS; 50.2% in the assay on U251 CNS; 77.1% in the assay on PC-3 prostate; 93% with SK-MEL-5 melanoma. The growth in the assay with UACC-62 melanoma was 84.8%; in the assay on LOX IMVI melanoma it was 84.9%; with SK-MEL-28 melanoma, 94.1%; in the assay with SK-MEL-2 melanoma, 96.2%; in the assay with SN12C renal it was 83.6%; in the assay with UO-31 renal, 89.4%. In addition, the growth with TK-10 renal was 105%; with ACHN renal it was 92.6%; with CAKI-1 renal, 92.9%; in the assay with A498 renal, 52.2%; in the assay on CCRF-CEM leukemia, 83.9%; in the assay on MOLT-4 leukemia, 78.1%. Further, in the assay with SR leukemia, the growth is 78.8%.
